Reference: PubChem BioAssay AID1159580 (chemical genetic matrix, 2015)
Screen size: about 5,500 compounds; about 2,000 (36%) were called active. Inconclusive results (about 18%) are left out. Cut-off read from the data, not from the text of the source: active = normalized growth mostly below about 0.91 (no sharp cut-off); inconclusive = no clear call, values can overlap the other calls; inactive = mostly above about 0.92. Some of the results follow.

Assay: chemical genetic growth profiling, strain panel (AID 1159580);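 note: tested at 20 µM; growth read once vehicle control cultures reached saturation at 30 °C; 1 = growth at the plate median or of vehicle wells; lower values mean less growth of the strain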
Details: growth OD

Measured: normalized growth

CCOC(=O)OC(C)OC(=O)C1N2C(=O)C(NC(=O)[C@H](N)c3ccccc3)C2SC1(C)C (stereo not given in full)
inactive: S. cerevisiae deletion strains, locus YJR075W, strain HOC1, active compounds read low 0.966 | S. cerevisiae deletion strains, locus YKL009W, strain mrt4, active compounds read low 0.946 | S. cerevisiae deletion strains, locus YKL068W, active compounds read low 0.98 | S. cerevisiae deletion strains, locus YKL085W, strain MDH1 (second series), active compounds read low 0.989 | S. cerevisiae deletion strains, locus YKL085W, strain MDH1, active compounds read low 0.989 | S. cerevisiae deletion strains, locus YKL160W, strain elf1, active compounds read low 0.966 | S. cerevisiae deletion strains, locus YKL190W, strain CNB1, active compounds read low 0.975 | S. cerevisiae deletion strains, locus YKR001C, strain vps1, active compounds read low 0.98 | S. cerevisiae deletion strains, locus YKR026C, strain gcn3, active compounds read low 1.01 | S. cerevisiae deletion strains, locus YKR091W, strain srl3, active compounds read low 0.977 | S. cerevisiae deletion strains, locus YLL001W, strain dnm1, active compounds read low 0.96 | S. cerevisiae deletion strains, locus YLL026W, active compounds read low 0.998 | S. cerevisiae deletion strains, locus YLL041C, strain sdh2, active compounds read low 0.983 | S. cerevisiae deletion strains, locus YLR027C, strain aat2, active compounds read low 0.984 | S. cerevisiae deletion strains, locus YLR039C, strain RIC1, active compounds read low 0.991 | S. cerevisiae deletion strains, locus YLR058C, strain SHM2, active compounds read low 0.963 | S. cerevisiae deletion strains, locus YLR102C, strain apc9, active compounds read low 0.987 | S. cerevisiae deletion strains, locus YLR113W, strain HOG1, active compounds read low 0.966 | S. cerevisiae deletion strains, locus YLR221C, strain rsa3, active compounds read low 0.999 | S. cerevisiae deletion strains, locus YLR258W, strain gsy2, active compounds read low 1 | S. cerevisiae deletion strains, locus YLR262C, strain YPT6 (second series), active compounds read low 0.982 | S. cerevisiae deletion strains, locus YLR262C, strain YPT6, active compounds read low 0.964 | S. cerevisiae deletion strains, locus YLR268W, strain sec22, active compounds read low 0.988 | S. cerevisiae deletion strains, locus YLR320W, strain mms22, active compounds read low 0.96 | S. cerevisiae deletion strains, locus YLR330W, strain CHS5, active compounds read low 0.992 | S. cerevisiae deletion strains, locus YLR342W, strain FKS1 (second series), active compounds read low 1.11 | S. cerevisiae deletion strains, locus YLR342W, strain FKS1, active compounds read low 0.976 | S. cerevisiae deletion strains, locus YLR357W, strain rsc2, active compounds read low 0.961 | S. cerevisiae deletion strains, locus YLR370C, strain arc18, active compounds read low 0.982 | S. cerevisiae deletion strains, locus YLR371W, strain rom2, active compounds read low 0.999 | S. cerevisiae deletion strains, locus YLR384C, strain iki3, active compounds read low 0.974 | S. cerevisiae deletion strains, locus YLR418C, strain cdc73, active compounds read low 0.978 | S. cerevisiae deletion strains, locus YML016C, strain PPZ1, active compounds read low 0.986 | S. cerevisiae deletion strains, locus YML032C, strain rad52, active compounds read low 0.962 | S. cerevisiae deletion strains, locus YML120C, strain ndi1, active compounds read low 0.974 | S. cerevisiae deletion strains, locus YML124C, strain tub3, active compounds read low 0.987 | S. cerevisiae deletion strains, locus YMR058W, strain fet3, active compounds read low 0.977 | S. cerevisiae deletion strains, locus YMR078C, strain ctf18, active compounds read low 0.994 | S. cerevisiae deletion strains, locus YMR125W, strain sto1, active compounds read low 0.99 | S. cerevisiae deletion strains, locus YMR129W, active compounds read low 0.992 | S. cerevisiae deletion strains, locus YMR205C, strain PFK2, active compounds read low 0.966 | S. cerevisiae deletion strains, locus YMR223W, strain ubp8, active compounds read low 0.986 | S. cerevisiae deletion strains, locus YMR231W, strain pep5, active compounds read low 0.998 | S. cerevisiae deletion strains, locus YMR263W, strain SAP30, active compounds read low 0.967 | S. cerevisiae deletion strains, locus YMR307W, strain GAS1, active compounds read low 1.04 | S. cerevisiae deletion strains, locus YNL067W, strain RPL9B, active compounds read low 0.945 | S. cerevisiae deletion strains, locus YNL071W, strain lat1, active compounds read low 0.998 | S. cerevisiae deletion strains, locus YNL153C, strain GIM3, active compounds read low 0.932 | S. cerevisiae deletion strains, locus YNL183C, strain NPR1, active compounds read low 0.947 | S. cerevisiae deletion strains, locus YNL209W, strain ssb2, active compounds read low 0.989 | S. cerevisiae deletion strains, locus YNL233W, strain BNI4, active compounds read low 0.97 | S. cerevisiae deletion strains, locus YNL248C, strain rpa49, active compounds read low 0.985 | S. cerevisiae deletion strains, locus YNL250W, strain rad50, active compounds read low 0.968 | S. cerevisiae deletion strains, locus YNL271C, strain bni1, active compounds read low 0.986 | S. cerevisiae deletion strains, locus YNL298W, strain CLA4, active compounds read low 0.982 | S. cerevisiae deletion strains, locus YNL307C, strain MCK1, active compounds read low 0.995 | S. cerevisiae deletion strains, locus YNL322C, strain KRE1 (second series), active compounds read low 0.968 | S. cerevisiae deletion strains, locus YNL322C, strain KRE1, active compounds read low 0.985 | S. cerevisiae deletion strains, locus YNR049C, strain mso1, active compounds read low 0.976 | S. cerevisiae deletion strains, locus YNR052C, strain pop2, active compounds read low 0.987 | S. cerevisiae deletion strains, locus YOL006C, strain TOP1, active compounds read low 0.825 | S. cerevisiae deletion strains, locus YOL012C, strain htz1 0.766 | S. cerevisiae deletion strains, locus YOL147C, strain pex11, active compounds read low 0.993 | S. cerevisiae deletion strains, locus YOR001W, strain rrp6, active compounds read low 1.01 | S. cerevisiae deletion strains, locus YOR061W, strain CKA2, active compounds read low 0.949 | S. cerevisiae deletion strains, locus YOR069W, strain VPS5, active compounds read low 0.992 | S. cerevisiae deletion strains, locus YOR070C, strain gyp1, active compounds read low 0.993 | S. cerevisiae deletion strains, locus YOR080W, strain dia2, active compounds read low 0.975 | S. cerevisiae deletion strains, locus YOR083W, strain WHI5, active compounds read low 0.967 | S. cerevisiae deletion strains, locus YOR106W, strain vam3, active compounds read low 0.952 | S. cerevisiae deletion strains, locus YOR136W, strain idh2, active compounds read low 0.974 | S. cerevisiae deletion strains, locus YOR144C, strain elg1, active compounds read low 0.987 | S. cerevisiae deletion strains, locus YOR184W, strain ser1, active compounds read low 0.985 | S. cerevisiae deletion strains, locus YOR231W, strain MKK1, active compounds read low 0.978 | S. cerevisiae deletion strains, locus YOR265W, strain rbl2, active compounds read low 0.993 | S. cerevisiae deletion strains, locus YOR270C, strain vph1, active compounds read low 0.92 | S. cerevisiae deletion strains, locus YOR290C, strain snf2, active compounds read low 0.985 | S. cerevisiae deletion strains, locus YOR316C, strain cot1, active compounds read low 0.976 | S. cerevisiae deletion strains, locus YPL051W, strain arl3, active compounds read low 0.99 | S. cerevisiae deletion strains, locus YPL055C, strain LGE1, active compounds read low 0.881 | S. cerevisiae deletion strains, locus YPL078C, strain atp4, active compounds read low 0.971 | S. cerevisiae deletion strains, locus YPL106C, strain sse1, active compounds read low 0.955 | S. cerevisiae deletion strains, locus YPL240C, strain hsp82, active compounds read low 1 | S. cerevisiae deletion strains, locus YPL256C, strain CLN2, active compounds read low 0.978 | S. cerevisiae deletion strains, locus YPR119W, strain clb2, active compounds read low 0.983 | S. cerevisiae deletion strains, locus YPR141C, strain kar3, active compounds read low 0.978 | S. cerevisiae deletion strains, locus YPR163C, strain tif3, active compounds read low 0.984 | S. cerevisiae deletion strains, locus YPR167C, strain met16, active compounds read low 0.996 | S. cerevisiae deletion strains, strain wtn01, active compounds read low 0.992 | S. cerevisiae strains, strain wild type, active compounds read low 0.98
